# Shown are actives, neighbours in structure and some others; about 3% of the full set was active somewhere.
# Wnt bcat act: activators of Wnt/beta-catenin signaling; Wnt/beta-catenin reporter cell assay, activator, plate reader; activation, % at 9.35 µM; 300,000 tested, 1.2% active; AID 743398; in the data active = activation above about 30%, passing the limit was not always enough; inconclusive = no clear call, values can overlap the other calls;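 also: 0% = neutral control wells and 100% = positive control wells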
# PfHsp90 yeast 2: growth inhibition of yeast expressing Plasmodium Hsp90. 310,000 tested, 0.32% active. S. cerevisiae expressing PfHsp90, BacTiter-Glo ATP, 48 h; yeast lacking PDR1 and PDR3 efflux regulators. inhibition, % at 9.4 µM;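 active = every replicate shows inhibition above about 80%, whatever the replicate mean, limit read from the data; inconclusive = mean inhibition reaches the set limit but some replicate falls short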;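 also: 0% = DMSO neutral controls and 100% = 20 µM radicicol positive controls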
# MITF TRPM1 HTS: increases MITF-driven TRPM1 promoter luciferase signal | AID 588334 | SK-MEL-5 TRPM1-promoter luciferase, 24 h; % of positive control, neutral wells = 0 | 300,000 tested, 0.75% active | activation, % at 12.5 µM;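 active = mean activation of at least 80% with every replicate also reaching 80%; inconclusive = mean reaches 80% but some replicate falls short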;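 also: 0% = neutral control wells and 100% = parthenolide positive control wells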
# Glyco luc inh: blocks N-linked glycosylation in D54 reporter cells | D54 ERlucT glycosylation luciferase reporter, 24 h; percent of 100 nM tunicamycin response | reporter increase, % at 12.5 µM | 360,000 tested, 0.23% active | AID 588692;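 active = mean luciferase reporter signal, scaled so untreated is 0 and the glycosylation-blocking control 100, at or above a set limit in every replicate; inconclusive = mean reaches the limit but not every replicate does; inactive = mean below the limit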;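 also: luciferase carries N-glycosylation sites so blocking glycosylation raises the light; 0% = median of neutral control wells and 100% = median of 100 nM tunicamycin wells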
# esBAF inh: SWI/SNF esBAF complex inhibition; AID 602393; mouse ES cells, Bmi1-luciferase knock-in reporter, 24 h; 100% = twice the neutral-well signal; 350,000 tested, 2% active; reporter increase, % at 12.5 µM; in the data active = activation above about 40%; inconclusive = no clear call, values can overlap the other calls;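 also: 0% = median of the plate's neutral control wells and 100% = double that signal; a rise in the Bmi1 reporter signal indicates esBAF inhibition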
# Vif imaging: HIV Vif inhibition; HEK293T cells, Vif self-association by quenched fluorescence, imaging, 24 h; inhibition, % at 7.49 µM; 340,000 tested, 0.35% active; in the data active = inhibition above about 50%, passing the limit was not always enough; inconclusive = no clear call, values can overlap the other calls; inactive = below about 31%
# Starred values were filed as active, the others as inactive; ? = inconclusive; / = no result shown; ! = not active in a repeat.
SMILES,Wnt bcat act,PfHsp90 yeast 2,MITF TRPM1 HTS,Glyco luc inh,esBAF inh,Vif imaging
COCc1nn2c(N)c(-c3ccccc3)cnc2c1-c1ccccc1,8.4,-13.8,107.8*,-2.6,50.2*,1.8
O=C(COc1cccc(NC(=O)c2ccco2)c1)c1ccccc1,12.1,/,/,1.3,49.6*,-1.3
Oc1ccc(/C=N/N2CCCCC2)cc1O,-2.3,-2.7,27.4,-2.9,-8.5,/
Cc1cc(NC(=O)CSc2nc3c(C)ccc(C)c3cc2C#N)no1,-0.4,12.6,4.7,4.6,2.2,-0.4
Cc1oc2cc(O)cc(O)c2c(=O)c1-c1ccc2c(c1)OCCCO2,-2.8,-12.2,23.0,2.4,26.6,-9.9
Cc1cc2cc(C=C(C#N)C#N)c(Cl)nc2cc1C,1.7,12.4,-13.4,38.0*,29.7,-2.8
COc1cc(-c2nc(-c3ccccc3)c(-c3cccs3)[nH]2)cc(OC)c1OC,/,5.6,8.2,56.6*,-9.3,-0.6
c1ccc(-n2cnnc2SCc2nc3ccccc3s2)cc1,51.1*,/,/,-3.8,36.1,7.7
CCNC(=O)C1(C)CCN1C(=O)Cc1ccc(C(C)C)cc1 (stereo not drawn),-0.7,/,/,-1.8,-4.3,7.8
O=C(Nc1ccc(CN2CCOCC2)cc1)c1ccc(Br)cc1,-0.1,5.7,/,-2.2,?,-10.3
CCOc1ccc(N2C(=O)CCC2=O)cc1,-8.5,/,/,0.8,-5.6,8.2
COc1cc(NC(=O)c2ccc3c(c2)OCO3)ccc1NC(=O)C(C)C,0.5,11.6,/,0.6,52.5*,2.7
O=C(c1cc(COc2ccc(F)cc2Cl)on1)N1C[C@H]2CC[C@H]1C2,-0.2,-12.1,77.7,2.0,43.5*,-15.2
O=C(Nc1ccccc1)Nc1ccc(Br)c(Cl)c1,-2.3,-14.3,8.6,-11.5,75.0*,-10.9
O=c1c2ccc([N+](=O)[O-])cc2ncn1CCOc1ccccc1,-1.5,/,34.6,2.1,/,-7.6
CSc1nc2c(c(=O)[nH]1)C(c1ccc(Br)cc1)CC(=O)N2 (stereo not drawn),/,-7.6,0.0,-0.3,/,13.5
O=C(NCc1nnc(SCC(=O)N2CCCC2)o1)c1ccccc1,1.9,4.8,2.1,-0.3,-3.7,6.8
CCOC(=O)c1cc(OCC)c2c(ccc3ccccc32)n1,110.7*,/,/,-0.6,-9.6,-3.5
O=C(/C=C/c1ccccc1)CCN1CCCCC1,13.4,116.8*,-5.9,9.5,2.8,0.6
C/C(=N\Nc1ccc(Cl)c(C(=O)O)c1)c1cc2ccccc2o1,0.0,/,-6.5,2.3,15.4,4.1
Cc1ccc(OCC(=O)N2CCc3ccccc32)cc1,25.8,5.4,59.3,-5.4,41.0,-0.7
Cn1c2ccccc2c(=O)c2ccc(NCc3ccc4c(c3)OCO4)cc21,5.7,-1.5,20.2,9.4,44.3*,/
Cc1ccc(S(=O)(=O)N(C)C[C@H]2Oc3ccc(NC(=O)CCCCCC(=O)Nc4ccccc4N)cc3CC(=O)N([C@H](C)CO)C[C@H]2C)cc1,/,/,/,/,4.2,/
Cc1cc(-c2ccccc2)nc(-c2ccccc2)c1C,-0.9,-15.1,8.2,-0.9,-6.5,12.0
Cc1cc(N2CCN(c3cccc(C)c3C)CC2)nc(-c2ccccc2)n1,-0.7,135.2*,4.5,-0.2,-4.5,0.4
SMILES,Wnt bcat act,PfHsp90 yeast 2,MITF TRPM1 HTS,Glyco luc inh,esBAF inh,Vif imaging
CCN(c1ccc(OC)cc1)S(=O)(=O)N1CCCC(C(=O)NCc2cccc(C)c2)C1 (stereo not drawn),-1.9,-1.9,-4.6,-2.2,5.5,-21.6
CCc1cc(C(=O)Cc2nc3ccccc3[nH]2)c(O)cc1O,33.6*,-54.1,20.5,3.5,47.0*,7.7
N#CCNC(=O)c1cccn1-c1ncc(C(F)(F)F)cc1Cl,38.2*,9.3,-2.8,-1.4,-0.7,11.7
O=C(Nc1ccc(N2CCOCC2)c(Cl)c1)c1ccccc1F,/,10.1,?,-4.5,103.3*,8.3
O=C(Nc1ccncc1)c1cc2ccccc2cc1O,46.9*,20.1,71.2,-9.0,52.9*,/
CCc1nnc(NC(=O)CSc2ccc(-c3nc4ccccc4[nH]3)cn2)s1,/,-4.4,87.1*,6.5,?,-0.3
O=C(/C=C/c1ccc(S(=O)(=O)N2CCOCC2)cc1)NC(=S)NCCCn1ccnc1,31.9*,-43.5,-20.4,-10.8,-2.9,/
O=C(NCCc1cccc(Cl)c1)c1ccc2c(c1)OCO2,44.7*,23.3,27.4,-14.9,/,0.4
Cc1ccc(CN2CN(S(=O)(=O)c3cccs3)c3nc4ccccc4nc32)cc1,/,-7.6,66.4,-8.2,70.4*,14.3
CCCCCOc1ccc(C(=O)NCC2(c3ccccc3)CCOCC2)cc1,/,-15.8,-1.7,-4.5,-2.6,-10.0
COc1ccccc1CNC(=O)c1ccc(Cl)c(NC2=NC3CS(=O)(=O)CC3S2)c1 (stereo not drawn),-1.1,-2.8,/,1.7,-0.8,59.6*
Cc1cc(C(=O)Cn2nc(C(=O)O)c3ccccc3c2=O)c(C)n1CCc1ccc(F)cc1,2.2,-5.2,7.4,-9.1,-3.6,4.4
O=C(Nc1ccc(O)cc1)c1ccccc1OCc1ccccc1,-1.8,-22.6,-12.2,12.6,-2.7,-1.1
C[C@@]12C(=O)Nc3cc(F)c(F)cc3C(=O)N1[C@H]1c3ccccc3OC[C@@H]1[C@@H]2c1ccccc1,3.7,37.9,3.2,?,0.8,-5.0
CCC(=O)Nc1ccc2c(c1)C(=O)N(C)[C@H]1CC[C@H](CC(=O)NCCc3ccccc3)O[C@H]1CO2,/,/,/,/,-2.4,/
Cc1ccc(-c2nc(SCC(N)=O)c(C#N)c3c2CCCC3)cc1,-3.7,/,/,0.1,/,-3.9
CCOCCCn1c(=N)c(S(=O)(=O)c2ccc(C)cc2)cc2c(=O)n3cc(C)ccc3nc21,-0.1,-7.2,-4.7,-0.3,-7.8,50.0*
COc1ccc(S(=O)(=O)N2CCCCCC2)cc1C(=O)NCc1cccs1,-1.1,7.4,/,-4.7,-7.7,0.3
CCCn1c(C)cc(C(=O)CN2C(=O)NC3(CCCCCC3)C2=O)c1C,29.4,/,/,-2.0,54.3*,-21.9
COc1ccc(C2=CN(Cc3ccccc3)C(c3ccccc3)CC2=O)cc1 (stereo not drawn),19.3,4.9,99.9*,-2.1,19.0,1.0
CC(=O)Nc1ccc2ccccc2c1,/,14.8,24.0,1.6,24.9,1.3
O=C(NCc1cccs1)C1Cc2c(-c3ccc(Cl)cc3)ccnc2O1 (stereo not drawn),-13.7,/,/,20.6,-12.5,35.8
Cc1ccc(-c2noc(CSc3ccccc3)n2)cc1,51.7*,-24.0,102.2*,-7.2,-0.5,-4.4
COc1cc2oc3ccccc3c(=O)c2cc1OC,/,-10.6,46.2,13.3,5.6,0.8
Cc1cc(Br)ccc1OCc1nc(-c2cccnc2)no1,38.0*,/,/,-1.1,84.9*,0.1
Cc1cnn(Cc2cccnc2)c1N,0.4,30.6,3.9,0.6,-2.9,-1.1
COc1ccc(NC(=S)N2CCC(c3ccccc3)C2)cc1 (stereo not drawn),?,8.0,108.1*,-3.8,?,0.1
